VDR inhibitor = vitamin D3 receptor (human) inhibition; Potency, µM, for the others: max response, negative = inhibition, most hits filed as inhibitors; hit rate 0.93% among 400,000; VDR-SRC2-3 peptide fluorescence polarization, 2 h
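After 23 nl compound addition and a short centrifugation, plates sat for 2 hours at ambient temperature; polarization of fluorescence then indicated loss of VDR binding to peptide SRC2-3.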
PLK1 PBD block = inhibitors of human PLK1 polo-box domain binding | P53350 | Plk1 PBD binding of FITC phosphopeptide, fluorescence polarization | Potency, µM, inactives show max response, negative = inhibition, actives largely listed as inhibitors | hit rate 2.8% among 360,000 | AID 720504; further: series mostly up to about 57 µM; nearly all actives have a fitted effect of over 65% in size
KAT2A inh = inhibitors of human GCN5L2 histone acetyltransferase; hit rate 0.21% among 390,000; Q92830; Potency, µM (series often up to 58.9 µM), inactives show top-dose activity change, negative = inhibition, hits mostly inhibitors; AID 504327; GCN5L2 HAT assay, ThioGlo1 CoA-SH fluorescence
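GCN5L2 (20 nM) in 50mM HEPES pH 7.5, 0.1mM EDTA, 0.01% Tween-20 preincubated 15 min with compounds at room temperature. Reaction started with H3(1-25) 75uM, acetyl-CoA 70uM, ThioGlo1 50uM; CoA-thiol fluorescence (Ex340/Em540) read at 0 and 20 min.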
12-LOX inh = ALOX12 (human) lipoxygenase inhibition; P18054; purified 12hLO, xylenol orange hydroperoxide absorbance; Potency, µM (top dose mostly 108 µM), without a hit: top-dose activity change, negative = inhibition, actives largely listed as inhibitors; hit rate 1.1% among 580,000; AID 1671190
Target sequence (P18054 whole entry, looked up): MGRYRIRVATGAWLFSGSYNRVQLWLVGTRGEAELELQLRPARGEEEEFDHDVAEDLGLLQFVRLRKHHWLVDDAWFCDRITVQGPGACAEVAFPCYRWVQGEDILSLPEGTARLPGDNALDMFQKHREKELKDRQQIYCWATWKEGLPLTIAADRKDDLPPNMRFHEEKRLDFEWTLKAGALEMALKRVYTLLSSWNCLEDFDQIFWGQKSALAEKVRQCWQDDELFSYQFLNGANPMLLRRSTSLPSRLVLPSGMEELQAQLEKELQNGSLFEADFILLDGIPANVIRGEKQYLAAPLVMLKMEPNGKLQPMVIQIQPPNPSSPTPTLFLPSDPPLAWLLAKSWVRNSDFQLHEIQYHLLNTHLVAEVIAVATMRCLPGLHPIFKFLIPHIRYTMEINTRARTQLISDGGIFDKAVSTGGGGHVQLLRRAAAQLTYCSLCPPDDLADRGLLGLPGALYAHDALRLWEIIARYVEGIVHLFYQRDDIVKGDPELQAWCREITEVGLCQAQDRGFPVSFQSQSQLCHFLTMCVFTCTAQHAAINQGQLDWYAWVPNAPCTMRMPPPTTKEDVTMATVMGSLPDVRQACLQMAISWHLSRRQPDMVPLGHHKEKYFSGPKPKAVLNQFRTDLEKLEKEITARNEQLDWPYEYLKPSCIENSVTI
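Hydroperoxide product was detected by ferrous iron/xylenol orange as the 573 to 405 nm absorbance ratio. Arachidonic acid at 40 uM (final) was turned over for 30 min at room temperature by 150 nM human 12hLO, pH 7.0 Hepes buffer, after 15 min compound preincubation.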
The depositor's hits bear a star; ? = inconclusive; / = no result shown; ! = not active in a repeat; [ ] = dose if it differs, or a comment. An excerpt weighted towards active compounds, which were near 3% of everything screened. The call rests on the fitted dose curve; in most records, active means well fitted curve in the direction sought with a large enough effect; inconclusive means small, poorly fitted or top-dose-only effect, or another doubt; inactive means no such curve, though single readings can be large; an effect the other way counts as inactive or inconclusive. On the % scale 0 is the no-effect control and ±100 the full control effect; potency means the concentration at half of the fitted maximal effect.

SMILES | VDR inhibitor | PLK1 PBD block | KAT2A inh | 12-LOX inh
CC(C)(C)C(=O)Nc1cccc(NCC(=O)NC2(C#N)CCCC2)c1 | / | / | / | 2%
Cc1nn(CCc2n[nH]c(=S)n2C)c(C)c1Br | 5% | -12% | 2% | ?
Cc1cccc(Nc2nc(-c3ccc(O)c(O)c3)cs2)n1 | -14% | -2% | -12% | 28µM*
Cc1cc(C)cc(NC(=O)Cc2csc(COc3cccc(C)c3)n2)c1 | 20% | / | -15% | 50µM*
O=C(C1COc2ccccc2O1)N1CCN(Cc2cc(=O)oc3cc(O)ccc23)CC1 (stereo unspecified) | / | / | / | 0%
Cc1ccccc1C(=O)NN=C(C1CC1)C1CC1 | / | / | / | 23%
c1ccc(CCCN2CCN(c3ccccn3)CC2)cc1 | -26% | -13% | -6% | 4.5µM*
N#C/C(=C\C=C\c1ccccc1)C(=O)NCc1cccnc1 | ? | 24µM* | 2% | 20%
COc1ccc(S(=O)(=O)Nc2ccc3n(c2=O)C[C@H]2C[C@@H]3CN(C(=O)Nc3cc(OC)cc(OC)c3)C2)cc1 | / | / | / | 17%
C=C(C)Cn1c(NCCCCCC)nc2c1c(=O)[nH]c(=O)n2C | / | / | / | -46%
COCC(=O)N1CCN(c2oc(-c3ccco3)nc2C#N)CC1 | / | / | / | -27%
CCOC(=O)c1ccc(NC(=O)CCS(=O)(=O)c2cc(-c3cc(C)no3)ccc2OC)cc1 | / | / | / | -7%
CCn1nccc1C(=O)N1CCC2(CC1)NC(=O)N(c1cccc(F)c1)N2 | / | / | / | 4µM*
O=C(O)CN1C(=O)/C(=C\c2ccccc2OCc2ccc(Cl)cc2)SC1=S | ? | 30µM* | -20% | ?
Cn1c(SSc2ccc(-c3cccnc3)n2C)ccc1-c1cccnc1 | ? | 4.2µM* | / | ?
CCCCC[C@H](O)/C=C/C1C(=O)C=C[C@H]1C/C=C\CCCC(=O)OC (stereo partly specified) | 25µM* | -16% | / | ?
COc1ccc(-c2csc(Nc3ccc(S(=O)(=O)Nc4cc(C)on4)cc3)n2)cc1 | -23% | 19µM* | -7% | ?
COc1ccc(C(=O)Nc2ccc(-c3noc([C@@H]4CCCN4Cc4cnc5ccccc5c4)n3)cn2)cc1 | / | / | / | 27%
Cc1ccc(-c2nn(Cc3ccccc3)cc2C(=O)N2CCN(CCO)CC2)cc1 | / | / | / | 9%
COc1ccc(C)cc1NCc1ccc([N+](=O)[O-])cc1 | -14% | -1% | -4% | 4%
O=C(NCC(=O)N1CCN(S(=O)(=O)c2c(Cl)cccc2Cl)CC1)NCc1ccccc1 | / | / | / | 42%
CCn1cc(C(=O)OCC(=O)c2cc(C)n(-c3ccccc3F)c2C)c(=O)c2ccc(C)nc21 | ? | 27µM* | -5% | -14%
COc1cc(C2CC(=O)NC(SCC(=O)NCc3ccccc3)=C2C#N)ccc1O (stereo unspecified) | / | / | / | -10%
CCOC(=O)N1CCN(C/C(Cl)=C/c2ccccc2)CC1 | -10% | 7% | -4% | 2.2µM*
COC(=O)c1c(-c2cccs2)csc1NC(=O)COc1ccc(C)cc1 | 13% | / | -20% | -15%
SMILES | VDR inhibitor | PLK1 PBD block | KAT2A inh | 12-LOX inh
COc1ccc(C/C(C)=N/NC(=S)Nc2ccccc2)cc1 | -14% | ? | 2% | ?
N#Cc1nc(-c2ccc(Cl)cc2)oc1NCc1ccco1 | -11% | 27µM* | -1% | 116%[57.4 µM]
O=c1oc2ccccc2c(NC2CCCCC2)c1NS(=O)(=O)c1ccc(F)cc1 | ? | 3.4µM* | -20% | -4%
CCN(CC(=O)Nc1ccc(NC(C)=O)cc1)Cc1c(O)ccc2cc(Br)ccc12 | ? | 9.5µM* | -9% | ?
CN(C)C(=C(C#N)C#N)N1CCN(c2ccc(Cl)cc2)CC1 | -7% | 30µM* | -11% | -1%
CC(=O)N(c1cccc(C)c1)C1SC(=O)N(c2ccccc2)C1=O (stereo unspecified) | 11% | 24µM* | 3% | 0%
CC(C)C(NS(=O)(=O)c1ccc2c(c1)OCCCO2)C(=O)O (stereo unspecified) | 45µM* | 24µM* | 2% | 14%
CS(=O)(=O)Oc1ccc2cc(-c3ccccc3)c(=O)oc2c1 | / | / | / | -23%
Brc1ccc(-c2nc3ccccc3s2)s1 | 4% | -11% | -2% | 0%
COc1ccc(/C=C2\N=C(C)OC2=O)cc1OC(C)=O | 50µM* | -25% | 12% | 0%
CCN(CC)CCNC(=O)CCc1ncc(-c2ccc(Cl)cc2)o1 | / | / | / | -40%
CCCc1ccc(C(=O)NNC(=O)c2ccc(Br)cc2)cc1 | -6% | -8% | -15% | -12%
COc1cc(NC(=S)NC(=O)c2ccc(C(C)(C)C)cc2)ccc1NC(=O)c1cccs1 | -12% | -3% | -7% | 6.3µM*
Cn1cc(C(=O)NCCCN2CCCCCC2=O)c2ccccc21 | / | / | / | 6%
CC1CC(C)CN(C(=O)CCNS(=O)(=O)c2ccc3c(c2)CCC(=O)N3)C1 (stereo unspecified) | -14% | 6% | -3% | -2%
O=C(c1ccc(Cl)c(Cl)c1)N1CCC(=O)N([C@H](COCc2ccccc2)Cc2ccccc2)CC1 | / | -1% | / | ?
Cc1oc(-c2ccccc2)nc1C(=O)NCc1ccccc1 | / | / | / | 18µM*
COc1ccc(C(C)(O)c2nc(-c3ccoc3)cs2)cc1 (stereo unspecified) | / | 2% | / | 28µM*
CN(CC(=O)Nc1ccc([N+](=O)[O-])cc1Br)Cc1c(F)cccc1Cl | -21% | 27µM* | -2% | -13%
Cc1cc(Oc2cccc(Cl)c2C#N)ccc1Cl | / | / | / | -16%
COc1ccccc1NC(=O)c1ccc(NC(=O)Cn2nc(C(=O)O)c3ccccc3c2=O)cc1 | / | / | / | -16%
Cc1ccc(C(=O)NC(=S)NNC(=O)c2ccc([N+](=O)[O-])cc2)cc1 | -16% | -17% | -8% | ?
COc1ccc(C(=O)Nc2ccccc2C(=O)N2CCCCCC2)cc1OC | -1% | -8% | -3% | -1%
COc1cccc(CNS(=O)(=O)c2c(C(=O)N3CCCCCC3)c(C)n(C)c2C)c1 | -16% | 27µM* | -5% | -23%
O=[N+]([O-])c1ccc(S(=O)(=O)NN=Cc2ccc(Cl)c(Cl)c2)cc1 | 50µM* | 11µM* | / | 18µM*
SMILES | VDR inhibitor | PLK1 PBD block | KAT2A inh | 12-LOX inh
CCOc1ccc(NC(=O)CN2CCc3cc4c(cc3C2)OCCCO4)cc1OCC | -25% | 30µM* | -3% | -6%
O=c1c(C(c2ccc(Cl)cc2)c2c(O)nc3n(c2=O)CCCS3)c(O)nc2n1CCCS2 | 15% | ? | -5% | 136%
N#CC1(NC(=O)CNc2ccc(F)cc2Cl)CCCC1 | / | / | / | 11%
CCCCN(CC)c1ccc(NS(=O)(=O)c2ccc(C(C)=O)cc2)cc1C(=O)O | / | / | / | -80%
NNC(=O)CSc1c(-c2ccccc2)c2cc(Cl)ccc2[nH]c1=O | -16% | -26% | -1% | 110%
CCCC(=O)Nc1sc(C(=O)OC)c(C)c1C(N)=O | -17% | 21µM* | -3% | 2%[57.4 µM]
COc1ccccc1C1C2C(=O)N(c3ccccc3)C(=O)C2ON1c1ccccc1 (stereo unspecified) | 8% | -9% | -14% | -15%
O=Cc1c(OCc2ccccc2)ccc2ccccc12 | ? | 17µM* | -5% | -9%
O=C(CCN1CCC2CCC(C2)C1)c1ccc(F)cc1 (stereo unspecified) | ? | 8.4µM* | / | -9%
Cc1csc(NC(=O)c2sc3nc4c(c(C(F)(F)F)c3c2N)CCC4)n1 | / | / | / | -2%[57.4 µM]
CC(C)CC(=O)N1CCN(c2ccc([N+](=O)[O-])cc2Cl)CC1 | -24% | 27µM* | -4% | -13%
CCNC(=O)NC(=O)COc1ccc2ccc(=O)oc2c1 | / | / | / | -27%
CCc1nc2c(NC(=O)Nc3cccc(C(=O)OC)c3)cccn2n1 | / | / | / | 71µM*
